# In the library only some 19% were active in any assay of this set; here they are far more common.
# HT1080 IDH1KD tx: HT-1080 IDH1 knockdown cell toxicity (counter line) | actives 2% (n = 360,000) | Potency, µM (series often up to 46.1 µM), for the others: at the highest dose activity, negative = toxicity, actives largely listed as cytotoxic | AID 686971 | HT-1080 IDH1 knockdown viability, ATP luminescence, 48 h;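 note: 0% = DMSO wells and -100% = cell-free medium wells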
#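 Knockdown cells (IDH1KD HT-1080) received compounds 2 h after plating at 750 cells/well and were kept 48 h at 37 °C in 5% FBS RPMI. A CellTiter-Glo luminescence read gave % activity for curve fitting.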
# TDP1 cell noCPT: qHTS for Inhibitors of human tyrosyl-DNA phosphodiesterase 1 (TDP1): qHTS in cells in absence of CPT. actives 15% (n = 420,000). AID 686978, 2013. DT40 Tdp1-/- hTDP1 cells, no CPT, ATP luminescence, 48 h. Potency, µM (series often up to 46.2 µM), for the others: top-dose activity change, negative = growth inhibition, most hits filed as inhibitors; note: nearly all actives have a fitted effect of over 55% in size
#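 Luminescent ATP content (CellTiter-Glo) served as the growth readout. Knockout chicken DT40 cells expressing human TDP1 were exposed to compounds without camptothecin for a minimum 48 hr at 37 °C.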
# HT1080-NT tox: kills 2HG-producing HT-1080-NT fibrosarcoma cells; HT-1080-NT fibrosarcoma viability, CellTiter-Glo ATP luminescence, 48 h; Potency, µM (series often up to 46.1 µM), for inactives: at the highest dose activity, negative = less viability, actives largely listed as cytotoxic; actives 1.6% (n = 360,000); AID 686970;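 note: NT is the 2HG producing partner of a matched IDH1 knockdown line; 0% = DMSO-treated cells and -100% = media-only wells without cells; nearly all actives have a fitted effect of over 55% in size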
#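 HT-1080-NT fibrosarcoma cells (2HG-overproducing), 750 cells/well in RPMI with 5% FBS, dosed after 2 h and incubated 48 h at 37C. CellTiter-Glo luminescence normalized to DMSO and no-cell wells; concentration-response curves fitted and classed.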
# DT40 TDP1 CPT: DT40-hTDP1 cell growth loss with CPT; chicken DT40 Tdp1-/-;hTDP1 cells + 20 nM CPT, ATP luminescence, 48 h; Potency, µM (series often up to 46.2 µM), for the others: at the highest dose activity change, negative = growth inhibition, hits mostly inhibitors; actives 12% (n = 420,000); note: nearly all actives have a fitted effect of over 55% in size
#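 Cell growth measured by CellTiter-Glo luminescence after a minimum 48 h, 37 C compound exposure with 20 nM CPT in Tdp1-knockout DT40 cells stably expressing hTDP1, seeded 400/well; qHTS titration format.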
# KB-3-1 cytotox: kills parental KB-3-1 adenocarcinoma cells; KB-3-1 viability, CellTiter-Glo ATP luminescence, 72 h; Potency, µM (doses to about 46.1 µM), usual class: cytotoxic; actives 1.4% (n = 400,000); note: nearly all actives have a fitted effect of over 60% in size
#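 KB-3-1 parental drug-naive adenocarcinoma cells in DMEM/10% FBS, incubated 72 h at 37 C with pin-transferred compounds across a concentration series. Viability by CellTiter-Glo luminescence; concentration-response curves fitted after normalization.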
# KB-V1 cytotox: kills drug-selected multidrug resistant KB-V1 cells. AID 1347076. Potency, µM (titrated, usually from 46.1 µM), hits mostly cytotoxic. KB-V1 MDR cells viability, CellTiter-Glo, 72 h. actives 3.4% (n = 400,000); note: nearly all actives have a fitted effect of over 60% in size
#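 Potencies derive from concentration-effect curves fitted to normalized luminescence (CellTiter-Glo) of KB-V1 cells treated for 72 h at 37 degrees C in phenol-red-free DMEM containing 10% FBS.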
# * marks the source's active call; other numbers are inactive results; i = inactive; ? = inconclusive; / = no result shown; [ ] = remark or other dose. Calls come from the whole dose curve; as a rule, active = well fitted curve in the direction sought with a large enough effect; inconclusive = small, poorly fitted or top-dose-only effect, or another doubt; inactive = no such curve, though single readings can be large; an effect the other way counts as inactive or inconclusive. Unless noted, % is set by controls: 0 for no effect and ±100 for the full control effect; potency is the fitted concentration of half-maximal effect.
SMILES,HT1080 IDH1KD tx,TDP1 cell noCPT,HT1080-NT tox,DT40 TDP1 CPT,KB-3-1 cytotox,KB-V1 cytotox
Cc1cc2nc(-c3ccc(C#N)cc3)c(Cc3ccsc3)n2c(C)c1Br,?,16µM*,-27%,16µM*,i,?
Nc1nc(=S)n(-c2ccccc2)[nH]1,15%,2%,8%,0%,i,i
CCc1cccc(C)c1NC(=O)COC(=O)Cc1ccccc1,0%,-25%,5%,-4%,i,i
CCN1CCCC1CN(Cc1cc2ccc(C)cc2[nH]c1=O)C(=S)Nc1ccc(OC)cc1 (stereo unspecified),?,5.2µM*,?,?,?,?
CCCCN1C(=O)C(CC(=O)NC(c2ccccc2)c2ccccc2)CC(C(=O)N2CCCCCC2)=C1C (stereo unspecified),19%,?,-1%,?,i,?
CCN(Cc1ccccc1)Cc1c(O)ccc2c(=O)c(-c3ccccc3Cl)coc12,/,-10%,/,0%,i,i
COc1ccc2c(COC(=O)c3cccc(S(=O)(=O)NCC(C)C)c3)cc(=O)oc2c1,-23%,?,-21%,?,i,i
Cc1ccc(S(=O)(=O)n2nc(-c3ccccc3)nc2NCc2ccc(Cl)cc2)cc1,/,?,/,?,i,?
CCCCN(C=O)c1c(CC)nc2c(OCCOc3ccc(F)cc3)cccn12,-21%,16µM*,4%,?,i,i
Cc1ccccc1N/C(SCc1ccc(Cl)cc1)=C(/C#N)C(=O)NCc1ccco1,?,?,?,-14%,?,12µM*
COc1ccc(C(=O)N2CCN(S(=O)(=O)c3ccc(F)cc3)CC2)cc1OC,1%,-8%,4%,1%,i,?
c1cc(-c2cc3nc(NC4CCCCC4)ccn3n2)ccc1OCCN1CCOCC1,21µM*,3.3µM*,21µM*,3.3µM*,?,?
COc1ccc(-c2coc3c(C(=O)NCCc4ccccc4)cccc23)c(C)c1,?,16µM*,?,16µM*,i,?
CCOC(=O)C1=C(C)N(C[C@@H]2CC[C@@H](Cc3ccc(-c4ccccc4)cc3)O2)C(=O)NC1c1ccc(-c2ccccc2)cc1 (stereo partly specified),14%,?,4%,?,i,i
CC[C@@H]1CCCCc2ccccc2[C@H](C(=O)C[C@@H](O)CC(C)=O)OC1=O,1%,-2%,25%,21µM*,i,?
C[C@]12c3[nH]c4ccc(Cl)cc4c3CCN1C(=O)[C@@H](CC(=O)NCC13CC4CC(CC(C4)C1)C3)C[C@@H]2C(=O)N1CCOCC1,?,13µM*,23µM*,10µM*,?,?
Cc1cnn(CCC(=O)NNC(=S)Nc2ccccc2)c1,8.9µM*,18µM*,7.1µM*,11µM*,i,?
COc1ccc(C(O)c2ncc(-c3cccc(OCc4ccccc4)c3)[nH]2)cc1F (stereo unspecified),?,?,-28%,?,i,i
Cc1cccc(N2CCN(S(=O)(=O)c3ccc(F)c(C(=O)Nc4ccc(C(C)C)cc4)c3)CC2)c1C,/,?,/,?,i,i
C=CCc1ccccc1OCC(=O)NNC(=S)NCc1ccccc1,-16%,5.2µM*,-10%,6.5µM*,/,/
COc1ccc(C(=O)N2CC3(CC(c4cccc(NC(=O)COc5ccc(Cl)cc5)c4)=NO3)C[C@@H]2C(N)=O)cc1 (stereo partly specified),-1%,?,7%,21µM*,?,i
O=C(NCCN1CCC(n2c(=O)[nH]c3ccccc32)CC1)c1ccc(Cl)cc1,-19%,9.2µM*,?,3.7µM*,i,i
CCOc1ccc(CNC(=O)Cn2ccc3cc(S(=O)(=O)N4CCCCCC4)ccc32)cc1,-5%,26µM*,-7%,16µM*,?,i
CC(C)C[C@H]1CN(CCCC[C@@H]2CNC(=O)C(=O)N2Cc2ccccc2)C(=O)C(=O)N1CCC1CCCCC1,?,-20%,?,-9%,i,i
CSc1cccc(NC(=O)Cn2nnc(C(=O)NCCc3ccccc3)c2N)c1,/,-2%,/,-28%,i,i
SMILES,HT1080 IDH1KD tx,TDP1 cell noCPT,HT1080-NT tox,DT40 TDP1 CPT,KB-3-1 cytotox,KB-V1 cytotox
O=C(O)CN1CCN(Cc2ccccc2)C1=O,-6%,-7%,17%,-10%,i,i
O=C(NCc1cccc(C(F)(F)F)c1)c1ccc2sc(C3=C[C@@H](O)[C@@H](O)[C@@H](CO)O3)nc2c1,2%,12µM*,10%,12µM*,i,i
COc1ccccc1NC(=O)C1=C(C)Nc2nc(SCc3ccccc3F)nn2C1c1ccncc1 (stereo unspecified),/,-24%,/,-6%,i,i
Cc1cccc(NC(=O)c2ccc(-c3ccccc3[N+](=O)[O-])o2)c1,-1%,?,-4%,0%,i,?
CCC(C(=O)NC1CCCC1)n1c(C2CCCC2)nc2ccccc21 (stereo unspecified),5%,?,12%,-25%,i,?
CCCCNC(=O)C[C@@H]1C[C@@]2(C(=O)OCC)CCC=C2N(Cc2ccc3c(c2)OCO3)C1=O,2%,?,6%,?,i,i
Clc1ccc(-n2nnnc2SCc2c(-c3ccccc3)nc3sccn23)cc1,?,13µM*,?,?,i,?
OCCN1CCN(Cc2ccc3c(c2)CN(Cc2ccc4ccccc4c2)CCO3)CC1,/,-14%,/,-6%[9.04 µM],/,/
COc1ccccc1C(=O)NC(=O)COC(=O)c1ccc(C)o1,15%,-6%,13%,-2%,?,i
FC(F)(F)c1nnc(-c2ccccc2)nc1Sc1ccccc1,?,10µM*,?,15µM*,i,i
O=C(CNC(c1ccccc1)c1ccccc1)Nc1ccccc1-c1ccccc1,-29%,18µM*,-17%,?,?,15µM*
Cc1ccc(NC(=O)COc2ccc(/C=C3/SC(=Nc4ccccc4)N(Cc4cccnc4)C3=O)cc2)cc1,7%,6.5µM*,7%,5.2µM*,?,16µM*
